Measurements from PubChem BioAssay (EPA / NIEHS).
Results filed as inconclusive are left out. A structure can be active in one record and inactive in another. Calls of active or inactive are those of the source. How the source made its calls: active means hit-call score of the fitted dose curve at least 0.9, where 1 is the maximum; inconclusive means response in the unintended direction; inactive means score below 0.9.

These molecules were tested against human Vitamin D Receptor (VDR), VDR (gene 7421) (UniProt P11473) (assay: ATG_VDR_TRANS: Attagene TRANS-FACTORIAL HepG2 Assay for human Vitamin D Receptor (VDR) (AID 2283022)).
Sequence of human Vitamin D Receptor (VDR), VDR (gene 7421) (P11473 whole entry, looked up): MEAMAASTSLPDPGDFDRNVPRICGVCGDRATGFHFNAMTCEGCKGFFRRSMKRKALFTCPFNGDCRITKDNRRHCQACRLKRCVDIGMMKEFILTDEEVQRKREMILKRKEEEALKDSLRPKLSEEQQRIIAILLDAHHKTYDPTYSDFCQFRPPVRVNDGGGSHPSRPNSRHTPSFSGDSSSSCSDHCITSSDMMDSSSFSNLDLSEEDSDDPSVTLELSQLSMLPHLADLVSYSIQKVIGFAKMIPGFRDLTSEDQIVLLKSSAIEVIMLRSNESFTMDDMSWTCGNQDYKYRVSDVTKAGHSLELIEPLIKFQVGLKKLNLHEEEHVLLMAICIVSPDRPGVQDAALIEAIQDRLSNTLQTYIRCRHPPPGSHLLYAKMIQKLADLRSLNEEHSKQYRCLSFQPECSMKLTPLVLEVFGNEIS
Procedure: ATG_TRANS is a cell-based, multiplexed-readout assay that uses HepG2, a human liver cell line, with measurements taken at 24 hours after chemical dosing in a 24-well plate.ATG_VDR_TRANS is one of 30 assay component(s) measured or calculated from the ATG_TRANS assay. It is designed to make measurements of mRNA induction, a form of inducible reporter, as detected with fluorescence intensity signals by Reverse transcription polymerase chain reaction (RT-PCR) and Capillary electrophoresis technology.Data from the assay component ATG_VDR_TRANS was analyzed into 1 assay endpoint. This assay endpoint, ATG_VDR_TRANS, was analyzed in the positive analysis fitting direction relative to DMSO as the negative control and baseline of activity. Using a type of inducible reporter, measures of mRNA for gain-of-signal activity can be used to understand the reporter gene at the transcription factor-level as they relate to the gene VDR. Furthermore, this assay endpoint can be referred to as a primary readout, because this assay has produced multiple assay endpoints where this one serves a reporter gene function. To generalize the intended target to other relatable targets, this assay endpoint is annotated to the nuclear receptor intended target family, where the subfamily is non-steroidal.
Human liver HepG2 cells are transiently transfected with multiple reporter transcription units (MRTUs) in 6-well plates using FuGene 6 reagent (Roche; 3 ml FuGene/1 mg DNA). The MRTU constructs are regulated by a cis-regulating element (promoter). […] A major difference between the CIS and TRANS system is that in CIS activities of endogenous TFs are measured, whereas the TRANS assay evaluates changes in activities of exogenous, chimeric NR-Gal4 proteins. […] At the end of 24 hour incubation, total RNA was isolated using TriZol reagent (Invitrogen). The isolated RNA is then reverse-transcribed using oligo(dT) primer and Mo-MLV reverse transcriptase (Invitrogen) with DNAse I (Ambion) treatment for 30 min. The one-tenth of the produced cDNA was amplified by PCR using Taq DNA polymerase (Invitrogen) and two reporter sequence-specific primers. The PCR products were fluorescently labeled by primer extension with 6-arboxyfluorescein (6-FAM) 5'-labeled reporter sequence-specific primer (2 min at 95 C, 20 s at 68 C and 10 min at 72 C) and these products were digested with 5U of HpaI (New England Biolabs) for 2h at 37 C. The fragments were purified using Qiaquick PCR columns (Qiagen), analyzed on an ABI 3130xL genetic analyzer (Applied Biosystems) with peak positions identified by using a set of X-rhodamine (ROX)-labeled MapMarker1000 molecular weight standards (BioVentures). The raw capillary electrophoresis data was processed using Attagraph software (Attagene).

Question: How did the AC50 turn out when `CCN(CC)CCNc1ccc(CNC=O)c2sc3ccc(OC)cc3c(=O)c12` was run?
Answer: 1.47 µM (active)

Question: How did the outcome turn out when `CCCCCCCCCCCCCCCS(=O)(=O)Oc1ccccc1` was run?
Answer: inactive

Question: How did the outcome turn out when `COC(=O)CCCCC(=O)OC` was run?
Answer: inactive

Question: How did the outcome turn out when `CCCCCCC(=O)O` was run?
Answer: inactive

Question: For `NCC(F)(F)C(F)(F)C(F)(F)C(F)(F)C(F)(F)C(F)(F)C(F)(F)F`, which outcome is on record?
Answer: inactive

Question: `CCCCCCCCCCCCCC[N+](C)(C)C` was tested. Which outcome did it give?
Answer: inactive

Question: `c1ccc2cc3c(ccc4ccccc43)cc2c1` was tested. Which outcome did it give?
Answer: inactive

Question: How did the outcome turn out when `OC1CCC(C2CCCCC2)CC1` (stereo not given) was run?
Answer: inactive

Question: For `Oc1cc2ccccc2c2ccccc12`, which outcome is on record?
Answer: inactive

Question: How did the AC50 turn out when `OCCC(F)(F)C(F)(F)C(F)(F)C(F)(F)C(F)(F)C(F)(F)C(F)(F)C(F)(F)F` was run?
Answer: 100 µM (active)

Question: And the outcome?
Answer: inactive

Question: `CC[C@H](C)[C@@H](C(=O)O)n1sc2ccccc2c1=O` was tested. Which outcome did it give?
Answer: inactive

Question: `Cc1ccc(S(=O)(=O)O)c(C)c1` was tested. Which outcome did it give?
Answer: inactive

Question: `CCCCCCCC(=O)O` was tested. Which outcome did it give?
Answer: inactive

Question: How did the outcome turn out when `CCc1nn(C2CCCCC2)c2cc(C3(C#N)CCC(C(=O)O)CC3)ccc12` (stereo not given) was run?
Answer: inactive

Question: `CCC(C)(C)C1CCC(O)CC1` (stereo not given) was tested. Which outcome did it give?
Answer: inactive

Question: For `c1ccc2c(c1)Cc1ccccc1-2`, which outcome is on record?
Answer: inactive

Question: With `O=C(O)Cc1cc(I)c(Oc2cc(I)c(O)c(I)c2)c(I)c1` as the molecule, how does the outcome read?
Answer: inactive

Question: Which outcome does the source give for `Nc1cccc2c(N)cccc12` here?
Answer: inactive

Question: For `CC(C)(C)CC(C)(C)c1ccc(O)c(-n2nc3ccccc3n2)c1`, which outcome is on record?
Answer: inactive

Question: `COCC(C)O` (stereo not given) was tested. Which outcome did it give?
Answer: inactive

Question: `CC(O)C(=O)O` (stereo not given) was tested. Which outcome did it give?
Answer: inactive

Question: With `ClC1=C(Cl)C(Cl)(Cl)C(Cl)=C1Cl` as the molecule, how does the outcome read?
Answer: inactive

Question: Which outcome does the source give for `CN1CCN(c2ccccc2/C=C2\SCCN(c3ccc(Cl)c(Cl)c3)C2=O)CC1` here?
Answer: inactive

Question: With `CCc1ccc(CCOc2ccc(CC3SC(=O)NC3=O)cc2)nc1` (stereo not given) as the molecule, how does the outcome read?
Answer: inactive

Question: With `CCCOC(=O)c1ccc(O)cc1` as the molecule, how does the outcome read?
Answer: inactive

Question: `CCCCC[C@H](O)CC(=O)CCc1ccc(O)c(OC)c1` was tested. Which outcome did it give?
Answer: inactive

Question: `Cc1oc(-c2ccccc2)nc1CCOc1ccc(C[C@H](Nc2ccccc2C(=O)c2ccccc2)C(=O)O)cc1` was tested. Which outcome did it give?
Answer: inactive

Question: With `CCCCCCCCCCCCN1CCCC1=O` as the molecule, how does the outcome read?
Answer: inactive

Question: With `Oc1cccc(O)c1` as the molecule, how does the outcome read?
Answer: inactive

Question: With `CCCCC(CC)COC(=O)CCCCC(=O)OCc1ccccc1` (stereo not given) as the molecule, how does the outcome read?
Answer: inactive

Question: `CC1=C(/C=C/C(C)=C/C=C/C(C)=C/C(=O)O)C(C)(C)CCC1` was tested. Which outcome did it give?
Answer: inactive

Question: With `CC(=O)NC1(c2cccc(F)c2)CCN(CC[C@@]2(c3ccc(Cl)c(Cl)c3)CN(c3ccccc3)C(=O)CO2)CC1` as the molecule, how does the outcome read?
Answer: inactive

Question: For `NC(=O)N1C(=O)C(C(=O)c2cc(Cl)cs2)c2cc(F)c(Cl)cc21` (stereo not given), which outcome is on record?
Answer: inactive

Question: How did the outcome turn out when `CC[C@H](c1ccc(O)cc1)[C@@H](CC)c1ccc(O)cc1` was run?
Answer: inactive

Question: How did the outcome turn out when `COc1cc(CCC(=O)CC(=O)CCc2ccc(O)c(OC)c2)ccc1O` was run?
Answer: inactive

Question: How did the outcome turn out when `c1ccc2c(c1)ccc1ccccc12` was run?
Answer: inactive

Question: How did the outcome turn out when `CC(C)(C)c1ccc(O)c(C(C)(C)C)c1` was run?
Answer: inactive

Question: `CCCCCCCCCCCCc1ccccc1S(=O)(=O)O` was tested. Which outcome did it give?
Answer: inactive

Question: For `CN1CCC[C@H]1c1cccnc1`, which outcome is on record?
Answer: inactive
